The target of assay [1] is Aldehyde dehydrogenase, mitochondrial (Homo sapiens) (UniProt P05091). Kind of assay: qHTS for Inhibitors of the Aldehyde Dehydrogenase Family (ALDH2) Primary screen (AID 2061308; note: nearly all actives have a fitted effect of over 55% in size). (In qHTS, concentration-response curves come from the screen itself.)
For assay [2], the target named is Retinaldehyde dehydrogenase 3 (Homo sapiens) (UniProt P47895). Kind of assay: qHTS for Inhibitors of the Aldehyde Dehydrogenase Family (ALDH1A3) Primary screen (AID 2061315).

We go through 41 compounds from PubChem BioAssay (NCATS).

Results filed as inconclusive are left out. Entries that show only a call come without a potency. Calls of active or inactive are those of the source. Calls come from the whole dose curve; as a rule, active = well fitted curve in the direction sought with a large enough effect; inconclusive = small, poorly fitted or top-dose-only effect, or another doubt; inactive = no such curve, though single readings can be large; an effect the other way counts as inactive or inconclusive.

As for `CC(C)c1ccccc1-c1ncc(F)c(NCc2ccc(-c3cccnc3)s2)n1`, the Potency entry in assay [1] and in assay [2] was “inactive” in each case.
On to `CCCn1c(-c2ccc(F)cc2)nc2c(NC(C)CCCN(CC)CC)nc(C)nc21` (configuration not stated), for which the Potency entry in assay [1] and in assay [2] was “inactive” in each case.
For `Cc1cn(-c2cccc(NC(=O)c3ccc(C)c(Nc4nccc(-c5cccnc5)n4)c3)c2)cn1`, the Potency entry in assay [1] and in assay [2] was “inactive” throughout.
For `CCCn1c(-c2ccc(F)cc2)nc2c(NCCN3CCCC3)nc(C)nc21`, the Potency result in assay [1] and in assay [2] was “inactive” in each case.
Consider `Cc1cc(N[S+](=O)([O-])c2cc3c(cc2Cl)CCC(=O)N3)ccc1Cl`, for which the Potency entry in assay [1] and in assay [2] was “inactive” in each case.
As to `COc1ccccc1NC(=O)c1cc(-c2ccc(C)c(C)c2)nc2ccccc12`, the Potency result in assay [1] and in assay [2] was “inactive” in each case.
On to `O=C(CNC(=O)c1cccc(Cl)c1)OC(C(=O)Nc1cc(C(F)(F)F)ccc1Cl)c1ccccc1` (configuration not stated), for which the Potency result in assay [1] and in assay [2] was “inactive” throughout.
On to `O=C(Nc1ccc(S(=O)(=O)Nc2nccs2)cc1)C1CC(OCc2ccccc2)C1` (configuration not stated), for which the Potency result in assay [1] and in assay [2] was “inactive” in each case.
In the case of `Cc1c(Br)cc(F)c([S+](=O)([O-])N2CCN([S+](=O)([O-])c3ccc4c(c3)OCCO4)CC2)c1F`, the Potency entry in assay [1] and in assay [2] was “inactive” in each case.
With `CCOc1ccccc1CNc1ncnc2ccc(-c3c(C)noc3C)cc12`, the Potency entry in assay [1] and in assay [2] was “inactive” each time.
Turning to `Cc1ccc(S(=O)(=O)Nc2cnccc2C(=O)Nc2nc(-c3ccncc3)cs2)cc1`, the Potency entry in assay [1] and in assay [2] was “inactive” throughout.
On to `O=C(OCC#CCSc1nnc(-c2cccc3ccccc23)o1)c1ccc(OC(F)(F)F)cc1`, for which the Potency entry in assay [1] and in assay [2] was “inactive” throughout.
For `Cc1ccc(OCCn2c(CCNC(=O)c3ccncc3)nc3ccccc32)cc1`, the Potency result in assay [1] and in assay [2] was “inactive” throughout.
For the compound `Cc1ccc(-c2csc(NC(=O)c3ccccc3NS(=O)(=O)c3ccc(C)cc3)n2)cc1`, the Potency entry in assay [1] and in assay [2] was “inactive” in each case.
`Cc1ccc(-c2ccc(=O)n(CC(=O)NCCc3ccccc3)n2)cn1`: the Potency result in assay [1] and in assay [2] was “inactive” throughout.
Regarding `O=C(c1cc2sccc2n1Cc1ccccc1)N(CCc1ccc(O)c(O)c1)Cc1ccccc1`, the Potency entry in assay [1] and in assay [2] was “inactive” each time.
For `O=C(Nc1ncc(Cc2cccc(C(F)(F)F)c2)s1)c1ccc(-c2cccc([N+](=O)[O-])c2)o1`, the Potency entry in assay [1] and in assay [2] was “inactive” throughout.
Regarding `O=C(/C=C/c1cccc(Cl)c1)Nc1cccc([S+](=O)([O-])Nc2ccccc2F)c1`, the Potency entry in assay [1] and in assay [2] was “inactive” throughout.
For the compound `O=C1c2ccccc2C(=O)N1c1ccccn1`, the Potency entry in assay [1] and in assay [2] was “inactive” throughout.
For the compound `FC(F)(F)c1ccccc1-c1nc(NCc2cccs2)c2ccccc2n1`, the Potency result in assay [1] and in assay [2] was “inactive” in each case.
Consider `COc1cc(O)c(C(CC(=O)N2CCC(C)CC2)c2ccc(OC)c(OC)c2)c(OC)c1` (configuration not stated), for which the Potency entry in assay [1] and in assay [2] was “inactive” each time.
In the case of `FC(F)(F)c1ccc(CNc2nc(-c3ccccc3C(F)(F)F)nc3ccccc23)cc1`, the Potency entry in assay [1] and in assay [2] was “inactive” each time.
Regarding `Cc1cc(N[S+](=O)([O-])c2ccc(NC(=O)Cc3ccc(Cl)c([N+](=O)[O-])c3)cc2)no1`, the Potency entry in assay [1] and in assay [2] was “inactive” in each case.
Turning to `O=C1CCCC2=C1C1(CCCC1)N=C(Nc1nc3cc4ccccc4cc3o1)N2`, the Potency result in assay [1] and in assay [2] was “inactive” each time.
`S=C(NCCCc1cnc[nH]1)NCCCN(Cc1ccc(Cl)cc1)c1ccc(Br)cn1`: the Potency result in assay [1] and in assay [2] was “inactive” each time.
With `CCCn1c(C)nc2c(NCCCCN3CCCC3)nc(C)nc21`, the Potency entry in assay [1] and in assay [2] was “inactive” throughout.
Take `CCOc1ccc(C(=O)Oc2ccc(-c3nc4ccccc4[nH]3)cc2)cc1[N+](=O)[O-]`: the Potency entry in assay [1] and in assay [2] was “inactive” throughout.
With `Cc1cccc(-n2cnc3cc(C(=O)N4CCC(Cc5ccccc5)CC4)ccc32)c1`, the Potency entry in assay [1] and in assay [2] was “inactive” in each case.
Take `CCC(C)(CCN1CCOCC1)N(Cc1cc2ccccc2n(C)c1=O)C(=O)C1CCCCC1` (configuration not stated): the Potency result in assay [1] and in assay [2] was “inactive” in each case.
On to `O=C(CSc1nnc(-c2cccc(S(=O)(=O)N3CCCC3)c2)n1-c1ccccc1)Nc1ccccc1`, for which the Potency result in assay [1] and in assay [2] was “inactive” each time.
With `N=c1c2c(ncn1CCN1CCOCC1)Oc1ccc3ccccc3c1C2c1ccccc1` (configuration not stated), the Potency entry in assay [1] and in assay [2] was “inactive” in each case.
`COc1cccc(-c2ccc3ncnc(N(C)Cc4ccco4)c3c2)c1`: the Potency entry in assay [1] and in assay [2] was “inactive” each time.
Consider `Cc1ccc(OCCn2c(CCNC(=O)c3cccc4[nH]ccc34)nc3ccccc32)cc1`, for which the Potency result in assay [1] and in assay [2] was “inactive” throughout.
With `COc1ccc(-c2nnc3n2N=C(c2cccc(OC)c2)CS3)cc1`, the Potency result in assay [1] and in assay [2] was “inactive” in each case.
As to `CCOc1ccccc1-c1nnc2n1N=C(c1ccccc1OC)CS2`, the Potency result in assay [1] and in assay [2] was “inactive” throughout.
In the case of `COc1ccc(CCc2nc3c(C)c(-c4c(C)noc4C)c(C)cc3n2CCN2CCOCC2)cc1`, the Potency entry in assay [1] and in assay [2] was “inactive” in each case.
On to `CCC(C)/C=C(C)/C=C/C1=CC2=C(Cl)C(=O)C(C)(OC(C)=O)C(=O)C2(O)C(OC)O1` (configuration not stated), for which the Potency entry in assay [1] and in assay [2] was “inactive” in each case.
For the compound `O=[S+]([O-])(c1ccc(OC(F)(F)F)cc1)N1CCN([S+](=O)([O-])c2ccc3c(c2)OCCO3)CC1`, the Potency entry in assay [1] and in assay [2] was “inactive” in each case.
Regarding `Cc1nc(CNc2ncnc3ccc(-c4oc(-c5ccccc5)nc4C)cc23)cs1`, the Potency result in assay [1] and in assay [2] was “inactive” in each case.
In the case of `COc1ccc(C2=Nn3c(nnc3-c3ccccc3C(F)(F)F)SC2)cc1O[C@H]1CCOC1`, the Potency entry in assay [1] and in assay [2] was “inactive” each time.
Regarding `CC(C)(O)/C=C/C(=O)[C@](C)(O)[C@H]1[C@H](O)C[C@@]2(C)[C@@H]3CC=C4[C@@H](C[C@H](O[C@@H]5O[C@H](CO)[C@@H](O)[C@H](O)[C@H]5O)C(=O)C4(C)C)[C@]3(C)C(=O)C[C@]12C`, the Potency result in assay [1] and in assay [2] was “inactive” in each case.
